We go through 38 compounds from PubChem BioAssay (NCI).

The panel holds about 83,000 compounds, 20% with a hit somewhere; the sample as a whole holds those more often.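 Step 1: grow cells in 96-well plates. Step 2: add test compound at a single concentration. Step 3: incubate 48 h. Step 4: record percent growth.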 The source made the active and inactive calls. How the source made its calls: active means growth percent below 10; inactive means the rest.

The subject of the first assay is ACHN renal. Briefly: NCI-60 one-dose screen, 48 h (100 = growth as untreated, 0 = no growth, -100 = all killed). The settings on record: 10 µM unless noted.
`CCCCCCC(CC#N)(CCC)CCCC` (configuration not stated): the growth was 99% (inactive). Still for that read-out and setting: the value for `COc1ccc(NC(=O)c2ccccc2-c2ccccc2)c(C(N)=O)c1` was 40.4% (inactive); that for `Cc1ccc(-c2csc(N)n2)cc1` was 97.7% (inactive). The same measure, in the same setting: the value for `NS(=O)(=O)c1ccc(N2CC(c3nc4ccccc4[nH]3)CC2=O)cc1` (configuration not stated) was 91.9% (inactive). With `Cc1nn(-c2ccccc2)c2nc(N)c(C3=NCCO3)nc12`, the growth is 83% (inactive). Still for that read-out and setting: the value for `CCCCNCCCN(CCCC)CCCNCCCC` was 104% (inactive). With `Oc1c(Cl)cc(Cl)c(Cl)c1Cc1c(O)c(Cl)cc(Cl)c1Cl`, the growth was 18.4% (inactive). The same measure, in the same setting: the value for `CSc1nc(Nc2ccc(S(=O)(=O)Nc3ccon3)cc2)c(C#N)c(-c2ccc(Cl)cc2)n1` was 90.2% (inactive); that for `COC(=O)[C@H](Cc1cn(C)cn1)NC(=O)[C@H](Cc1ccccc1)NC(=O)Nc1cc(C(F)(F)F)cc(C(F)(F)F)c1` was -96.3% [100 µM] (active); that for `Cn1c(N2N=C(c3ccc(Cl)cc3)CC2c2ccccc2)nc(-c2ccccc2)c(C#N)c1=O` (configuration not stated) was 77.2% (inactive). Same read-out and setting: the value for `NC(=NCCCCCCN=C(N)/N=C(\N)Nc1ccc(Cl)cc1)/N=C(\N)Nc1ccc(Cl)cc1` was 20.5% (inactive); that for `Oc1c(N=Nc2nn[nH]n2)ccc2ccccc12` was 86.8% (inactive). Consider `Cc1ccc(/C=C/C(=O)c2ccc(F)cc2)s1`, for which the growth is 83% (inactive). The same measure, in the same setting: the value for `CC[N+](CCCCCCCCCC[N+](CC)(c1ccccn1)c1ccccn1)(c1ccccn1)c1ccccn1` was 20.9% (inactive); that for `O=C(c1ccc(N2CCOCC2)cc1[N+](=O)[O-])N1CCOCC1` was 100% (inactive); that for `Cc1ccc(-c2c3c(N)nc(-c4ccncc4)nc3nc3c2c(C)nn3-c2ccccc2)cc1` was 53.2% (inactive). Still for that read-out and setting: the value for `COc1cccc(CCN2C(=O)CCC3=C2CCC3=O)c1` was 99.8% (inactive). Still for that read-out and setting: the value for `CC(=O)c1nn(-c2ccccc2)c(=Nc2ccccc2)cc1C` was 86.7% (inactive). On to `CCOC(=O)/C(=C/CC/C(C)=C/CC/C(C)=C/CCc1ccoc1)CC(=O)N1CCCCC1`, for which the growth is 55.2% (inactive).

For the compound `CCCCCCCSc1ncnc2[nH]ncc12`, the growth was 88.7% (inactive). On the same count and under the same terms, the value for `CC1CC=CCC1C1OCC(C)(C)CO1` (configuration not stated) was 106% (inactive). On to `Cc1[nH]c(=O)[nH]c(=O)c1CCSSCCc1c(C)[nH]c(=O)[nH]c1=O`, for which the growth was 104% (inactive). Same read-out and setting: the value for `CC(NNC(=S)N1CCCCCC1)c1ccc2ccccc2n1` (configuration not stated) was 16.7% (inactive); that for `NS(=O)(=O)c1ccc(-n2nc(-c3ccc(Br)cc3)ccc2=O)cc1` was 70.8% [100 µM] (inactive); that for `CCOc1cc(CCNS(=O)(=O)c2ccc(C)cc2)c(C(C)=O)cc1OCC` was 75.5% [100 µM] (inactive). Same read-out and setting: the value for `CC(=O)N1N=C(c2ccc(Nc3ccnc4cc(Cl)ccc34)cc2)CC1c1ccc(Cl)cc1` (configuration not stated) was 34.1% (inactive); that for `COC(=O)[C@H](Cc1cnc[nH]1)NC(=O)[C@@H](NC(=O)Nc1cc(C(F)(F)F)cc(C(F)(F)F)c1)C(C)C` was -58.3% [100 µM] (active). Still for that read-out and setting: the value for `CCCCCCCCCCCCC1CCCC(C)C1` (configuration not stated) was 95.5% (inactive).

For `CCCCCc1c(C)[nH]c(/C=C2\N=C(c3ccc[nH]3)C=C2OCc2ccccc2)c1C`, the growth is -91.5% [100 µM] (active). Still for that read-out and setting: the value for `COc1c(Br)cc(C(c2cc(Br)c(OC)c(Br)c2)c2ccccc2C(=O)O)cc1Br` was 91.2% (inactive); that for `CCOC(=O)C(C(=O)OCC)C1CCCCC1` was 102% (inactive). The same measure, in the same setting: the value for `CCCCCCCC[Si](OCC)(OCC)OCC` was 98.2% (inactive). For `C[C@H]1O[C@@H](O[C@H]2[C@@H](O)C[C@H](O[C@H]3[C@@H](O)C[C@H](O[C@H]4CC[C@]5(C)C6CC[C@]7(C)[C@@H](C8=CC(=O)OC8)CC[C@]7(O)C6CC[C@@H]5C4)O[C@@H]3C)O[C@@H]2C)C[C@H](O)[C@@H]1O` (some centres not stated), the growth is -68% (active).

The test system of another assay is CAKI-1 renal. The assay is described as above. As to conditions: 10 µM unless noted.
As for `COc1ccc(NC(=O)c2ccccc2-c2ccccc2)c(C(N)=O)c1`, the growth was 41.9% (inactive). Same read-out and setting: the value for `Cc1ccc(-c2csc(N)n2)cc1` was 99.2% (inactive); that for `NS(=O)(=O)c1ccc(N2CC(c3nc4ccccc4[nH]3)CC2=O)cc1` (configuration not stated) was 97.3% (inactive). On the same count and under the same terms, the value for `Cc1nn(-c2ccccc2)c2nc(N)c(C3=NCCO3)nc12` was 78.4% (inactive). On the same count and under the same terms, the value for `CCCCNCCCN(CCCC)CCCNCCCC` was 91.1% (inactive); that for `C1CCC(C(CC2CCCCN2)C2CCCCC2)CC1` (configuration not stated) was 5.48% (active).

Consider `Oc1c(Cl)cc(Cl)c(Cl)c1Cc1c(O)c(Cl)cc(Cl)c1Cl`, for which the growth is -18.3% (active). `CSc1nc(Nc2ccc(S(=O)(=O)Nc3ccon3)cc2)c(C#N)c(-c2ccc(Cl)cc2)n1`: the growth is 102% (inactive). Still for that read-out and setting: the value for `O=C(Nc1nc2ccc(OC(F)(F)F)cc2s1)c1ccc(F)cc1` was 6.43% (active); that for `Cn1c(N2N=C(c3ccc(Cl)cc3)CC2c2ccccc2)nc(-c2ccccc2)c(C#N)c1=O` (configuration not stated) was 63.7% (inactive). The same measure, in the same setting: the value for `NC(=NCCCCCCN=C(N)/N=C(\N)Nc1ccc(Cl)cc1)/N=C(\N)Nc1ccc(Cl)cc1` was 10.3% (inactive); that for `Oc1c(N=Nc2nn[nH]n2)ccc2ccccc12` was 98.2% (inactive). `Cc1ccc(/C=C/C(=O)c2ccc(F)cc2)s1`: the growth is 78.6% (inactive).

For the compound `CC[N+](CCCCCCCCCC[N+](CC)(c1ccccn1)c1ccccn1)(c1ccccn1)c1ccccn1`, the growth was 24.2% (inactive). On the same count and under the same terms, the value for `O=C(c1ccc(N2CCOCC2)cc1[N+](=O)[O-])N1CCOCC1` was 20.1% (inactive); that for `Cc1ccc(-c2c3c(N)nc(-c4ccncc4)nc3nc3c2c(C)nn3-c2ccccc2)cc1` was 72.5% (inactive); that for `COc1cccc(CCN2C(=O)CCC3=C2CCC3=O)c1` was 98% (inactive). Same read-out and setting: the value for `CC(=O)c1nn(-c2ccccc2)c(=Nc2ccccc2)cc1C` was 99.1% (inactive); that for `COc1ccc(-c2nc3sc4c(c3c(=O)[nH]2)CCCCCC4)cc1` was 47.2% (inactive). Same read-out and setting: the value for `CCOC(=O)/C(=C/CC/C(C)=C/CC/C(C)=C/CCc1ccoc1)CC(=O)N1CCCCC1` was 60.7% (inactive); that for `CC1CC=CCC1C1OCC(C)(C)CO1` (configuration not stated) was 106% (inactive); that for `Cc1[nH]c(=O)[nH]c(=O)c1CCSSCCc1c(C)[nH]c(=O)[nH]c1=O` was 97.1% (inactive).

In the case of `CC(NNC(=S)N1CCCCCC1)c1ccc2ccccc2n1` (configuration not stated), the growth was -9.22% (active). On the same count and under the same terms, the value for `NS(=O)(=O)c1ccc(-n2nc(-c3ccc(Br)cc3)ccc2=O)cc1` was 75.1% [100 µM] (inactive); that for `CCOc1cc(CCNS(=O)(=O)c2ccc(C)cc2)c(C(C)=O)cc1OCC` was 36% [100 µM] (inactive). For `CC(=O)N1N=C(c2ccc(Nc3ccnc4cc(Cl)ccc34)cc2)CC1c1ccc(Cl)cc1` (configuration not stated), the growth is 44.7% (inactive). Consider `COC(=O)[C@H](Cc1cnc[nH]1)NC(=O)[C@@H](NC(=O)Nc1cc(C(F)(F)F)cc(C(F)(F)F)c1)C(C)C`, for which the growth is 40.9% [100 µM] (inactive). Take `CCCCCCCCCCCCC1CCCC(C)C1` (configuration not stated): the growth is 88.2% (inactive). With `FC(F)(F)c1ccc(-c2cnc(-c3nn[nH]n3)nc2NC2CCCCCC2)cc1`, the growth was 36.8% [50 µM] (inactive). For `CCCCCc1c(C)[nH]c(/C=C2\N=C(c3ccc[nH]3)C=C2OCc2ccccc2)c1C`, the growth is -74.4% [100 µM] (active). On the same count and under the same terms, the value for `COc1c(Br)cc(C(c2cc(Br)c(OC)c(Br)c2)c2ccccc2C(=O)O)cc1Br` was 91.6% (inactive); that for `N#Cc1ncc(-c2ccc(C(F)(F)F)cc2)c(NC2CCCCCC2)n1` was 56.8% (inactive); that for `CCCCCCCC[Si](OCC)(OCC)OCC` was 54.9% (inactive). Same read-out and setting: the value for `C[C@H]1O[C@@H](O[C@H]2[C@@H](O)C[C@H](O[C@H]3[C@@H](O)C[C@H](O[C@H]4CC[C@]5(C)C6CC[C@]7(C)[C@@H](C8=CC(=O)OC8)CC[C@]7(O)C6CC[C@@H]5C4)O[C@@H]3C)O[C@@H]2C)C[C@H](O)[C@@H]1O` (some centres not stated) was -92.6% (active).
